Source: PubChem BioAssay
A selection: hits, their analogues and other compounds. The true share with any hit is near 21%.
NS1 inh: blocks influenza NS1 protein function. Potency, µM (highest dose often 46.1 µM), for the others: top-dose activity, positive = more growth. hit rate 0.4% among 270,000. AID 2326; calls by dose curve; further: potency means the concentration at half of the fitted maximal effect; actives are rising curves; nearly all actives have a fitted effect of over 50% in size
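In this qHTS, NS1 from influenza A is expressed in budding yeast, where it slows growth. Cells are switched from glucose to 2% galactose medium (pH 6.0, -URA), treated with compound, and growth recovery is read at OD600.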
Shiga toxin inh: inhibitors of Shiga toxin in Vero cells; inhibition, % at 38.7 µM; hit rate 9.2% among 290,000; AID 2315; Vero cells, Shiga toxin protein synthesis inhibition reporter; in the data active means inhibition mostly above about 28%, no sharp cut-off; inactive means mostly below about 43%; further: 0% is about no effect
Sm TGR block: blocks Schistosoma mansoni thioredoxin glutathione reductase | Q962Y6 | purified TGR, DTNB reduction, TNB absorbance 405 nm | Potency, µM (top dose mostly 114 µM), for inactives: top-dose activity change, negative = inhibition, actives largely listed as inhibitors | hit rate 3% among 360,000; further: potency means the concentration at half of the fitted maximal effect; on the % scale 0 is the no-effect control and ±100 the full control effect; nearly all actives have a fitted effect of over 60% in size
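Kinetic colorimetric format: TGR-catalysed, NADPH-driven DTNB reduction monitored via TNB absorbance. Enzyme dispensed at 20 nM; compound exposure 15 min at room temperature before reaction start.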
Pf growth 96h: inhibits malaria parasite growth, 96 h; P. falciparum luciferase reporter growth, 96 h; Potency, µM (doses to about 28.7 µM), for the others: at the top dose activity change, negative = inhibition, hits mostly inhibitors; hit rate 6.9% among 320,000; AID 504834; further: potency means the concentration at half of the fitted maximal effect; on the % scale 0 is the no-effect control and ±100 the full control effect
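96 h incubation, 37 C, 5% CO2, of luciferase-reporter P. falciparum-infected RBCs (2% hematocrit, 0.05% parasitemia final) with test compounds; endpoint luminescence.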
Cycloheximide cs: affects cycloheximide protein synthesis inhibition readout, counter-screen. cell reporter, cycloheximide protein synthesis inhibition counterscreen. max response, %. hit rate 12% among 300,000. AID 2314; in the data active means max response mostly above about 13%, no sharp cut-off; inactive means mostly below about 14%; further: read at 38.3 µM for the half of the compounds with a filed dose; 0% is about no effect
Pf growth 48h: inhibits P. falciparum growth in the first generation, 48 h; P. falciparum luciferase growth in erythrocytes, 48 h; Potency, µM (titrated, usually from 28.7 µM), without a hit: at the highest dose activity change, negative = inhibition, hits mostly inhibitors; hit rate 5.9% among 310,000; further: potency means the concentration at half of the fitted maximal effect; on the % scale 0 is the no-effect control and ±100 the full control effect
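First compound was added to culture medium, then infected red cells at 0.1% parasitemia and 2% hematocrit (final). After incubation at 37 C under 5% CO2, luciferase detection reagent was dispensed and light output recorded.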
Active calls of the source: *; ? = inconclusive; · = no result shown. Unless noted, the call rests on the fitted dose curve; in most records, active means well fitted curve in the direction sought with a large enough effect; inconclusive means small, poorly fitted or top-dose-only effect, or another doubt; inactive means no such curve, though single readings can be large; an effect the other way counts as inactive or inconclusive.

SMILES	NS1 inh	Shiga toxin inh	Sm TGR block	Pf growth 96h	Cycloheximide cs	Pf growth 48h
CCOc1ccc(C(=O)Nc2cc(C)ccn2)cc1	·	-5	-1%	2%	3	145%
O=C(NCC1CCCN(C(=O)CN2CCCCC2)C1)c1ccccc1Cl (configuration not stated)	0%	31	-6%	18%	26*	8%
CCOc1ccc(NC(=O)NCc2cccn2Cc2ccccc2)cc1	·	·	-4%	·	·	·
COCCn1c(=N)c(C(=O)NCC2CCCO2)cc2c(=O)n3ccccc3nc21 (configuration not stated)	·	·	6%	·	·	·
CCc1ccc(-n2c(N3CCN(c4ccc(F)cc4)CC3)nc3ccccc3c2=O)cc1	·	·	5%	·	·	·
COc1ccc(C(=O)OC2CCN(C)CC2)cc1	5%	8	-7%	?	8	6%
CSc1ccccc1OCc1cc(C(=O)N2CCc3c(Cl)cccc3C2)no1	4%	-2	-25%	?	4	17%
Cc1onc(-c2c(F)cccc2Cl)c1C(=O)OCC(=O)NC1CC1	·	1	5%	10%	-1	9%
FC(F)(F)c1cnc(-c2cnc(-c3cccnc3)nc2)c(Cl)c1	·	116*	17%	101%	48*	111%
COc1ccc(OCC(=O)Nc2ccc3c(c2)nc(CCn2ccccc2=O)n3C)cc1	-7%	14	1%	5.2µM*	5	?
CCC(=O)Nc1ccc(NC(=O)c2c(C)nc3ccccn23)cc1	-3%	10	-13%	74%	-4	25%
O=C(CNC(=O)c1nc[nH]c1C(=O)N1CCN(c2ccccc2)CC1)OCc1ccccc1	-3%	-4	10%	10%	-1	39%
O=C(NC1CC1)C1CCN(S(=O)(=O)c2cc(Cl)ccc2Cl)CC1	1%	-20	9%	0.083µM*	1	-4%
O=C(NC1(C(F)(F)F)NC(=O)N(CC2CCCCC2)C1=O)c1ccco1 (configuration not stated)	-4%	-7	79µM*	?	-8	12%
Cc1c(C(=O)N2CCC[C@H]2C(N)=O)oc2c(F)cccc12	6%	20	0%	159%	29*	13%
COc1cccc(CC(=O)OCC(=O)NC(C)c2ccc(F)cc2)c1 (configuration not stated)	·	·	-12%	-14%	·	-13%
COc1cc(OC)c(NS(=O)(=O)c2ccc3c(c2)CCCN3C(C)=O)cc1Cl	·	·	-6%	·	·	·
COc1ccc2[nH]cc(C(=O)CN3CCN(C/C=C/c4ccccc4)CC3)c2c1	20%	5	-16%	10µM*	2	12µM*
O=C(C1CCCCC1)N1CCCc2ccccc21	-6%	31	-10%	17%	22*	·
O=C(CSc1ccc(-c2cccc([N+](=O)[O-])c2)nn1)N1CCCCC1	·	30	10%	3%	18	?
C/C(=N\NC(=O)c1ccc(O)cc1)c1cc2ccccc2o1	·	59*	-17%	?	29*	-15%
Cc1nc(-c2cccc(Br)c2)ccc1C(=O)O	·	4	-4%	17%	-4	7%
COc1ccc(/C=N/NC(=O)CSc2ccccn2)cc1OC	10%	30*	15%	63%	23*	5%
CCOc1ccc(-c2nc(CSc3nncs3)cs2)cc1OC	-24%	53	0%	?	19*	-12%
O=C(NCc1ccc2c(c1)OCO2)C(=O)NC1CCCCC1	1%	-4	2%	·	1	10%
SMILES	NS1 inh	Shiga toxin inh	Sm TGR block	Pf growth 96h	Cycloheximide cs	Pf growth 48h
Cc1ccc(S(=O)(=O)NN)c(C)c1N1CCCC1=O	-17%	4	9%	-6%	2	20%
COc1ccc(CNC(=O)CSc2ncc(S(=O)(=O)c3ccc(C)c(Cl)c3)c(=O)[nH]2)cc1	·	·	-4%	·	·	·
COc1ccc(O)c(/C=N/N2CCOCC2)c1	4%	99*	-33%	52%	41*	75%
O=C(CSCc1ccc(Cl)cc1)N/N=C/c1ccc(Cl)cc1Cl	7%	-19	5%	?	-2	7%
COc1cccc(C(C(=O)NC2CCCCC2)N(C(=O)c2ccco2)c2ccc(-n3cnnn3)c(C)c2)c1 (configuration not stated)	-6%	1	-5%	-10%	-1	15µM*
COc1ccc(C(=O)CC(=O)C(=O)Nc2ccc(C)c(C)c2)cc1	-3%	94*	0%	12%	18*	·
COC(=O)c1ccc(COC(=O)c2ccccc2OC)cc1	-30%	97*	-1%	-13%	67*	41%
